From PubChem
Pol eta inh: DNA polymerase eta (human) inhibition. AID 588591. actives 1.2% (n = 390,000). Q9Y253. recombinant Pol eta, fluorescent DNA replication assay. Potency, µM (doses to about 114 µM), actives largely listed as inhibitors
Target sequence (Q9Y253 whole entry, looked up): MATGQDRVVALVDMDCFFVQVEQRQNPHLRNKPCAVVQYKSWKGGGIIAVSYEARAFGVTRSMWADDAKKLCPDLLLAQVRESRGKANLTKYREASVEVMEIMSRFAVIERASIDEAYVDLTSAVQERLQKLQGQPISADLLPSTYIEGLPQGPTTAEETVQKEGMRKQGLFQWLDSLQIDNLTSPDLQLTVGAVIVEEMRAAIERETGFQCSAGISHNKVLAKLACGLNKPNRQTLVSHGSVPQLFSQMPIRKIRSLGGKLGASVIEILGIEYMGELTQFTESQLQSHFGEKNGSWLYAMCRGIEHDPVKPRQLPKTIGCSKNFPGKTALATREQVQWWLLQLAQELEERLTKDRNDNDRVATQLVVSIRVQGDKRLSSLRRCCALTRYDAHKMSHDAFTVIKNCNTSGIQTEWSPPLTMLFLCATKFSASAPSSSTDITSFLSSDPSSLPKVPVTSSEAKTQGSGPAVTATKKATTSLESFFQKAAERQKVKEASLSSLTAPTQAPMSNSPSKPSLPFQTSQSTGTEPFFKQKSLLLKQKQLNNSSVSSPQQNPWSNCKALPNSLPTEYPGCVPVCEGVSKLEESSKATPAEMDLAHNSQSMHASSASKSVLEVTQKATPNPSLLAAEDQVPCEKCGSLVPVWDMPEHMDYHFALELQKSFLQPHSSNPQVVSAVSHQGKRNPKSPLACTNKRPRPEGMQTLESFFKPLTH
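Pol eta (10 nM) was preincubated with compounds for 15 min at room temperature, after which fluorescent replication substrate (50 nM final) was added to start the reaction. Fluorescence was read kinetically at 0 and 10 min.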
Pol iota inh: inhibitors of human DNA polymerase iota; actives 1% (n = 390,000); AID 588590; Q9UNA4; Potency, µM (doses to about 115 µM), actives largely listed as inhibitors; Pol iota fluorescent replication assay, 10 min
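Fluorescent replication assay read twice, at 0 min and 10 min after adding 50 nM (final) substrate. Enzyme (10 nM) and compounds were first incubated 15 min at room temperature; enzyme-free buffer wells were negative controls.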
WRN inhibitor: WRN helicase (human) inhibition; Q14191; WRN helicase unwinding, fluorescent forked duplex, kinetic; Potency, µM (highest dose often 114 µM), usual class: inhibitors; actives 0.46% (n = 360,000); AID 651768; further: nearly all actives have a fitted effect of over 55% in size
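WRN at 20 nM final was preincubated with compound for 15 min at room temperature; reaction started with 100 nM forked duplex oligonucleotide carrying fluorophore and quencher plus 2 mM ATP (final). Unwinding followed kinetically by red fluorescence (ex 525/em 598 nm).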
Pol kappa inh: blocks human DNA polymerase kappa activity. Potency, µM (highest dose often 107 µM), hits mostly inhibitors. Q9UBT6. AID 588579. actives 0.53% (n = 400,000). purified Pol kappa, fluorescent DNA synthesis assay, 10 min
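Kinetic fluorescence readout at 0 and 10 min followed reaction start with substrate at 50 nM final. Beforehand, enzyme (10 nM Pol kappa) stood 15 min with compound at room temperature; buffer-only wells were negative controls.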
POLB inh: inhibitors of human DNA polymerase beta | P06746 | actives 1.3% (n = 340,000) | Pol beta primer extension/strand displacement, fluorescence kinetic | AID 485314 | Potency, µM (doses to about 114 µM), actives largely listed as inhibitors
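Pol beta (10 nM) was preincubated with compound for 15 min at room temperature. The reaction was then started with 50 nM substrate and read immediately and after a further 10 min at room temperature.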
FEN1 inh: human FEN1 inhibition; Potency, µM (top dose mostly 114 µM), hits mostly inhibitors; Recombinant FEN1 flap cleavage, fluorescence, 15 min; actives 0.35% (n = 390,000); P39748; further: nearly all actives have a fitted effect of over 65% in size
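Steps: FEN1 (10 nM) dispensed; compound added by pin tool; 15 min at room temperature; substrate added to 50 nM final; reads at 0 min and 15 min; data normalized and fitted (four-parameter Hill).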
Of the large screens only hits and unclear results are named; the others gave an inactive call; ! = not confirmed by another sample. Hits are enriched below; roughly 2.4% of the tested compounds scored in any of these assays. The call rests on the fitted dose curve; in most records, active means well fitted curve in the direction sought with a large enough effect; inconclusive means small, poorly fitted or top-dose-only effect, or another doubt; inactive means no such curve, though single readings can be large; an effect the other way counts as inactive or inconclusive.

COc1cc(-c2noc(C3CC(=O)N(c4cc(C)ccc4C)C3)n2)cc(OC)c1OC (configuration not stated)	none (no result: WRN inhibitor)
Cc1ccccc1NC(=O)NNC(=O)COc1ccc2ccccc2c1	Pol iota inh inconclusive, WRN inhibitor inconclusive, POLB inh 16µM
c1ccc(Nc2nc3ccccc3o2)cc1	none
CCCCn1c(N)c(N(CC(C)C)C(=O)c2cc(-c3ccco3)nc3ccccc23)c(=O)[nH]c1=O	Pol eta inh 28µM, Pol iota inh 40µM, Pol kappa inh inconclusive (no result: POLB inh)
CCOC(=O)c1c(C=O)c(C)n(Cc2ccc(Cl)cc2)c1C	FEN1 inh inconclusive
CC(=O)N1N=C(c2ccc(Cl)cc2)CC1c1ccco1 (configuration not stated)	none
OC(Cc1ccc2ccccc2n1)c1ccccc1 (configuration not stated)	none (no result: Pol eta inh, WRN inhibitor, POLB inh)
O=C(COC(=O)c1ccc(S(=O)(=O)NCc2ccco2)cc1)NCCC1=CCCCC1	Pol eta inh inconclusive, Pol iota inh inconclusive, Pol kappa inh inconclusive, POLB inh 45µM
CCOc1cc2c(cc1OCC)C(c1c(F)cccc1Cl)CC(=O)N2 (configuration not stated)	none (no result: WRN inhibitor)
Brc1ccc(C2=CC(c3cccs3)n3ncnc3N2)cc1 (configuration not stated)	Pol eta inh inconclusive, Pol iota inh inconclusive, POLB inh 50µM
Cc1ccc(/C=N/NC(=O)c2ccc(Cn3cc([N+](=O)[O-])cn3)o2)cc1	none
Cc1ccc(S(=O)(=O)c2cnc(-c3ccccc3)[nH]c2=O)cc1	none (no result: Pol eta inh, WRN inhibitor, POLB inh)
N#Cc1c(-c2ccc(Cl)cc2)cc(-c2cccs2)nc1SCC(=O)O	Pol iota inh 18µM, WRN inhibitor inconclusive, Pol kappa inh inconclusive, POLB inh inconclusive
Cc1ccc(-n2nc3c(N4CCC(C(=O)NCc5ccccc5C)CC4)nnc(C)c3c2C)cc1	Pol eta inh 50µM, Pol iota inh inconclusive, POLB inh 89µM
O=C(O)CN1C(=O)/C(=C\c2ccccc2OCc2ccc(Cl)cc2Cl)SC1=S	Pol eta inh 45µM, Pol iota inh inconclusive, WRN inhibitor inconclusive, POLB inh 20µM
CCc1nnc(NC(=O)c2ccc(Cl)c(S(=O)(=O)N3CCc4ccccc43)c2)s1	Pol eta inh inconclusive, Pol iota inh inconclusive, POLB inh 20µM
COc1ccc(-c2nc(-c3ccccn3)ncc2S(C)(=O)=O)cc1	none
O=C1OC(c2cccs2)=N/C1=C\c1ccc(-c2cccc(Cl)c2)o1	Pol eta inh inconclusive, Pol iota inh inconclusive
CN(CCO)c1cc(Sc2nc3ccccc3s2)c2nonc2c1[N+](=O)[O-]	Pol iota inh 22µM, WRN inhibitor inconclusive
C1CCC[C@H]2CCCN3CC[C@H](CCCCCC[C@@H]4CCCN5CC[C@H](CC1)OC45)OC23	none (no result: Pol eta inh, Pol iota inh, WRN inhibitor, POLB inh, FEN1 inh)
Cc1ccc(-c2cn(-c3ccc(Cl)cc3)c(S(=O)(=O)CC(=O)Nc3ccccc3)n2)cc1	none (no result: WRN inhibitor)
CC(C)(C)c1c(Cl)c(O)c(-c2ccccc2)c(=O)n1-c1ccccc1	Pol iota inh 1.1µM, WRN inhibitor 50µM
CCOc1ccccc1/C=N/NC(=O)c1c(C)nc2ccc(Br)cn12	none
Cc1ccn2c(=O)nc(SCC(=O)NCc3ccccc3)nc2c1	Pol eta inh 22µM, Pol iota inh 45µM, WRN inhibitor inconclusive (no result: POLB inh)
C=C(C)Cn1c(SCC(=O)Nc2ccccc2C)nc2sc3c(c2c1=O)CCCC3	none (no result: WRN inhibitor)
CSc1ccc(CCNC(=O)CN2C(=O)COc3ccc(S(=O)(=O)N4CCCCCC4)cc32)cc1	none (no result: WRN inhibitor)
Cc1ccnc(NC(=O)CCC(=O)c2cccs2)c1	Pol eta inh inconclusive, Pol iota inh 20µM, Pol kappa inh inconclusive (no result: POLB inh)
COc1cc2c(cc1OC)-c1c(OC)c(OC)cc3ccnc(c13)C2=O	Pol eta inh inconclusive, Pol kappa inh inconclusive, POLB inh inconclusive, FEN1 inh 7.94µM
COc1ccc2[nH]cc(CCNc3ccnc(-c4ccccc4Cl)n3)c2c1	none (no result: Pol eta inh, Pol iota inh, WRN inhibitor, POLB inh, FEN1 inh)
O=C(c1cc(-c2ccco2)nn1-c1cccc(Cl)c1)N1CCCCC1	Pol eta inh 18µM, Pol iota inh inconclusive, WRN inhibitor 56µM, Pol kappa inh inconclusive, POLB inh inconclusive
Cc1ccc2c(c1)-c1onc(C(=O)N(C)c3cccc(C(F)(F)F)c3)c1CO2	none (no result: WRN inhibitor)
C#CCOCCOCCOCCNc1nc(N2CCN(C(=O)CCCCCCCCCCNC(=O)Cn3cc(C[C@@H](C)O)nn3)CC2)nc(N2CCN(C(=O)CCCCCCCCCCNC(=O)[C@H](CCCCN)n3cc(CCCC(=O)O)nn3)CC2)n1	none (no result: POLB inh)
FC(F)(F)C(F)(F)C(F)(F)c1nc2ccccc2[nH]1	none (no result: Pol eta inh, WRN inhibitor, POLB inh)
O=c1c2ccccc2nc2n1CCC2	Pol eta inh inconclusive, Pol iota inh 50µM, WRN inhibitor 22µM, FEN1 inh inconclusive
CCOc1cc(/C=C2\CN(C)C/C(=C\c3ccc(O)c(OCC)c3)C2=O)ccc1O	Pol eta inh 45µM, Pol iota inh inconclusive
COC(=O)N/N=C/c1ccc([N+](=O)[O-])o1	Pol iota inh 56µM, POLB inh inconclusive
CC(=O)c1c(C)nc(-c2ccc(Cl)cc2)nc1N=CN(C)C	POLB inh 35µM
C=C(NNC(C)=O)c1ccc(O)cc1	none (no result: Pol eta inh, WRN inhibitor, POLB inh)
CCC(C)NC(=O)Cn1c(=O)ccc2cc(S(=O)(=O)N3CCCC3)ccc21 (configuration not stated)	none (no result: WRN inhibitor)
COC(=O)c1ccc2c(c1)SC1=C(CCCC1=O)N2	WRN inhibitor 79µM
COC(=O)/C=C1/SC(=NC(=O)c2cccc([N+](=O)[O-])c2)NC1=O	none
CCOC(=O)C1=C(C)NC(=O)NC1c1ccc(C)o1 (configuration not stated)	Pol eta inh inconclusive, Pol iota inh 56µM, Pol kappa inh inconclusive
COc1cccc(NC(=O)c2nnn(Cc3ccc(OC)c(Br)c3)c2N)c1	none (no result: WRN inhibitor)
Cc1ccc(-n2c(CCC(=O)O)ccc2-c2cccs2)cc1	Pol eta inh inconclusive, Pol iota inh inconclusive, POLB inh 35.5µM
